Data published in PubChem BioAssay (EPA / NIEHS).
Inconclusive results are not listed. Active and inactive are the calls of the source. The calls were made as follows: active = hit-call score of the fitted dose curve at least 0.9, where 1 is the maximum; inconclusive = response in the unintended direction; inactive = score below 0.9.

Read-out: Cytochrome P450 2C19 (Homo sapiens) (UniProt P33261)
Assay: CLD_CYP2C19_24hr: CellzDirect (CLD) Gene Expression Assay for xenobiotic metabolism (CYP2C19) at 24 hours (AID 2283687);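 also: activity means mRNA induction above DMSO vehicle baseline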
Protocol: CLD_24hr is a cell-based, multiplexed-readout assay that uses hepatocyte, a human liver primary cell, with measurements taken at 24 hours after chemical dosing in a 96-well plate.CLD_CYP2C19_24hr is one of 16 assay component(s) measured or calculated from the CLD_24hr assay. It is designed to make measurements of mRNA induction, a form of inducible reporter, as detected with chemiluminescence signals by Quantitative Nuclease Protection Assay (qNPA) technology.Data from the assay component CLD_CYP2C19_24hr was analyzed at the endpoint, CLD_CYP2C19_24hr, in the positive analysis fitting direction relative to DMSO as the negative control and baseline of activity. Using a type of inducible reporter, gain-of-signal activity can be used to understand changes in the reporter gene as they relate to the gene CYP2C19. Furthermore, this assay endpoint can be referred to as a primary readout. To generalize the intended target to other relatable targets, this assay endpoint is annotated to the cyp intended target family, where subfamily is xenobiotic metabolism.
Human hepatocyte cultures were treated daily for two consecutive days with fresh dosing solutions containing appropriate concentrations of the 320 ToxCast chemicals (chemical identities were blinded to CellzDirect and other ToxCast collaborators), vehicle control (0.2% DMSO), and positive control inducers as summarized in Table 1. Due to the large number of treatment groups and chemicals examined, the ToxCast chemicals were divided into two groups (spanning two independent cultures of hepatocytes from separate donor preparations (Hu778: ToxCast plates 1 and 2; Hu776: ToxCast plates 3 and 4). Each preparation of human hepatocyte cultures was treated with respective vehicle control, medium only control, set of six positive controls/reference chemicals for the five hepatic receptor pathways, and a subset of eight of the ToxCast chemicals (indoxacarb, pyrithiobac-sodium, norflurazon, cyhalofop-butyl, methomyl, thiram, acetochlor, and propiconazole). These replicate data, coupled with internal replicates designed within the blinded ToxCast chemical library, provided additional data to evaluate interindividual differences between hepatocyte preparations and their potential impact on chemical profiles.Cell morphology and integrity were evaluated using phase-contrast microscopy as an indicator of hepatocyte cell health (Tyson & Green, 1987). Cultures for each treatment group (i.e., media, vehicle [0.2% DMSO], positive control inducers [multiple concentrations], and the ToxCast chemicals [multiple concentrations]) were observed and cell morphology was assessed relative to vehicle control cultures at each harvest time point (0, 6, 24, or 48 h). […] Images were evaluated at the conclusion of the study to assess changes in cell integrity and account for the effects of chemical exposure on uncharacteristic changes in concentration-dependent gene expression profiles. The results from these determinations of apparent cytotoxicity were annotated (yes/no) alongside the corresponding qNPA data for reference.At the conclusion of each treatment period, hepatocyte cultures (96-well) were washed with 1 volume of HBSS, lysed by addition of 25 ul ArrayPlate lysis buffer (HTG, Tucson, AZ), and 70 ul/well of Denaturation Oil, denatured by incubation at 95C for 10 min, and frozen at approximately -70C until analysis by nuclease protection assay (qNPA) (Roberts et al., 2007). For qNPA analysis, cell lysates were thawed at 50C for approximately 30 min, qNPA probes were added, and samples were incubated at 95C for 10 min to begin the detection process by denaturing the target RNA, dissociating the duplexes and secondary structure hybridization. At the conclusion of the hybridization period, S1 nuclease reagent was added to each sample to digest all nonprotected nucleotides at 50C for 60-90 min. […]

Cytochrome P450 2C19 (Homo sapiens), sequence (P33261 whole entry, looked up): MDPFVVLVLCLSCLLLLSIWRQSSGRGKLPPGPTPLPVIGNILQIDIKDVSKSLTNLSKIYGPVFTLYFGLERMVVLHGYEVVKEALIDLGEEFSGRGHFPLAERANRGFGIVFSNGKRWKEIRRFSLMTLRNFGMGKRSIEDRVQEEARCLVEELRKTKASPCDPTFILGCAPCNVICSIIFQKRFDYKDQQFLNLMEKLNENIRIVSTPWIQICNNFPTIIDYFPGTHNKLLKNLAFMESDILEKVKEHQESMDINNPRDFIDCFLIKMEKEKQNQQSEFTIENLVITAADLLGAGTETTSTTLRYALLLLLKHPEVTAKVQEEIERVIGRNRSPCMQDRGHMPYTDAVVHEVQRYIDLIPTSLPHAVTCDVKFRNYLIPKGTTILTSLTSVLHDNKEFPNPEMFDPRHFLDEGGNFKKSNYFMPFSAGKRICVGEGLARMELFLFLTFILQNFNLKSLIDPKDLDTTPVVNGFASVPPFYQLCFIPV

Structure (SMILES) | outcome
Clc1cccc(C(Cl)(Cl)Cl)n1 | inactive
COCC(=O)N(c1c(C)cccc1C)C(C)C(=O)OC (stereo unspecified) | inactive
CCCN(CC)CC1COC2(CCC(C(C)(C)C)CC2)O1 (stereo unspecified) | inactive
Cc1cnc(C2=NC(C)(C(C)C)C(=O)N2)c(C(=O)O)c1 (stereo unspecified) | inactive
CCNC(=O)NC(=O)C(C#N)=NOC | inactive
Nc1c(Cl)c(Cl)nc(C(=O)O)c1Cl | inactive
CSC(=O)c1c(C(F)F)nc(C(F)(F)F)c(C(=O)SC)c1CC(C)C | inactive
O=C1C2CC=CCC2C(=O)N1SC(Cl)(Cl)Cl (stereo unspecified) | inactive
CCCC(=NOCC)C1=C(O)CC(CC(C)SCC)CC1=O (stereo unspecified) | inactive
CCCCOCN(C(=O)CCl)c1c(CC)cccc1CC | inactive
Cc1nc(N(C)C)nc(OC(=O)N(C)C)c1C | inactive
O=P(O)(O)CCCl | inactive
COC(=O)NS(=O)(=O)c1ccc(N)cc1 | inactive
CC1(C)C(C=C(Cl)Cl)C1C(=O)OC(C#N)c1cccc(Oc2ccccc2)c1 (stereo unspecified) | inactive
O=c1n(Cl)c(=O)n(Cl)c(=O)n1Cl | inactive
CC(C)Oc1cccc(NC(=O)c2ccccc2C(F)(F)F)c1 | inactive
Nc1c(Cl)c(F)nc(OCC(=O)O)c1Cl | inactive
CC(C)(C)C(=O)C(Oc1ccc(Cl)cc1)n1cncn1 (stereo unspecified) | inactive

Structure (SMILES) | outcome
CCSC(=O)N1CCCCCC1 | inactive
CCN(CC)C(=O)C(C)Oc1cccc2ccccc12 (stereo unspecified) | inactive
COc1cc(Cl)c(OC)cc1Cl | inactive
CNC(=O)N(C)c1nnc(C(C)(C)C)s1 | inactive
CN=C=S | inactive
CC1(C)CON(Cc2ccccc2Cl)C1=O | inactive
CC(C)N1C(=O)c2ccccc2NS1(=O)=O | inactive
CC(C)=CC1C(C(=O)OCc2coc(Cc3ccccc3)c2)C1(C)C (stereo unspecified) | inactive
COP(=O)(OC)O/C(C)=C/C(=O)N(C)C | inactive
N#CN=C1SCCN1Cc1ccc(Cl)nc1 | inactive
C=C(C)CN(CC)c1c([N+](=O)[O-])cc(C(F)(F)F)cc1[N+](=O)[O-] | inactive
Cc1c(COC(=O)[C@@H]2[C@H](/C=C(\Cl)C(F)(F)F)C2(C)C)cccc1-c1ccccc1 | inactive
O=C(O)c1c(Cl)ccc2cc(Cl)cnc12 | inactive
CS(=O)(=O)c1cc(C(F)(F)F)ccc1C(=O)c1cnoc1C1CC1 | inactive
CC(C)C1(C)N=C(c2ncccc2C(=O)O)NC1=O (stereo unspecified) | inactive
CS(=O)(=O)c1ccc(C(=O)C2C(=O)CCCC2=O)c([N+](=O)[O-])c1 | inactive
C=CCOC(=O)C(C)(C)OC(=O)c1cc(-n2c(=O)cc(C(F)(F)F)n(C)c2=O)ccc1Cl | inactive
COc1cc(OC)nc(NC(=O)NS(=O)(=O)c2ncccc2OCC(F)(F)F)n1 | inactive
